# According to article PMC4552634, “A New Set of Chemical Starting Points with Plasmodium falciparum Transmission-Blocking Potential for Antimalarial Drug Discovery” (PLoS ONE, 2015):
# About 3,200 (25%) of roughly 13,000 compounds showed an effect of 50% or more. This is one part of the list.
# Tested on: P. falciparum stage V gametocytes
# Set-up: BacTiter-Glo ATP luminescence viability of purified stage V gametocytes in 384-well plates, per cent inhibition versus DMSO
# Conditions: 48 h, 5 µM; inhibitor
row,SMILES,% Inhibition [%]
1,COc1ccc2nc(C)cc(Nc3ccc(N4CCN(C)CC4)cc3)c2c1 [TCMDC-125813],1.536
2,CC(C)(C)n1nnnc1C(c1cccnc1)N(Cc1ccccc1)Cc1ccc(Cl)cc1 (stereo not drawn) [TCMDC-123530],11.45
3,CC1CCCCN1CCCNc1nc(NCc2ccccc2)c2ccccc2n1 (stereo not shown) [TCMDC-137771],108.4
4,CCCN(c1ccc(C(F)(F)F)cc1[N+](=O)[O-])S(=O)(=O)C(c1ccccc1)c1ccc(C(F)(F)F)cc1[N+](=O)[O-] (stereo not shown) [TCMDC-132114],11.09
5,O=[N+]([O-])c1ccc2ncnc(Nc3ccc(F)c(Cl)c3)c2c1 [TCMDC-123784],0.775
6,O=C(NCc1cccc(OC(F)(F)F)c1)c1cnc2c(c1)nc(-c1cnc(-c3ccccc3)[nH]1)n2CCc1cnc[nH]1 [TCMDC-139690],-64.98
7,CC(C)c1ccc(C=CC(=O)N2CCC(CCN3CCC(c4c[nH]c5ccccc45)CC3)CC2)cc1 [TCMDC-139942],110.7
8,CN(CCCCCNC(=O)/C=C/c1ccc(Cl)c(Cl)c1)CCc1c[nH]c2ccccc12 [TCMDC-139327],-26.77
9,C#CCNCc1ccc(-c2cccc(-c3nc4c(C)cccc4[nH]3)c2)cc1 [TCMDC-132804],-34.44
10,COc1ccc(-c2cc(C(=O)Nc3ccc(CCCN(C)Cc4ccc(OC)c(OC)c4)cc3)c3ccccc3n2)cc1 [TCMDC-131848],47.44
11,COc1ccc2nccc([C@@H](O)CN3CCC(NCc4ccc5c(c4)NC(=O)C(C)S5)CC3)c2c1 (stereo partly shown) [TCMDC-141222],79.58
12,CNC(=O)C1Cc2c([nH]c3c(C)cccc23)C2(N1)C(=O)Nc1ccc(OC(F)(F)F)cc12 (stereo not shown) [TCMDC-140663],46.7
13,Cc1[nH]c(C)c(-c2cccc(-c3ccc(OC(F)(F)F)cc3)c2)c(=O)c1Br [TCMDC-135303],76.13
14,CCCNCc1ccc(-c2ccc(CN(CCOC)C(=O)c3cscn3)cc2)nc1 [TCMDC-141525],101.5
15,Nc1ccc2[nH]cc(C3CCN(CC4CCC(NC(=O)/C=C/c5ccccc5Cl)CC4)CC3)c2n1 (stereo not shown) [TCMDC-140063],106.2
16,COc1ccc(-c2cc3ncnc(N4CCN(CCN5CCCC5)CC4)c3s2)cc1 [TCMDC-125055],-2.838
17,c1cncc(CCNCc2cccc(-c3csc(-c4nc5ccccc5[nH]4)c3)c2)c1 [TCMDC-132878],-19.07
18,Cc1[nH]c(C)c(-c2ccc(S(=O)(=O)c3ccc(Cl)cc3)cc2)c(=O)c1Cl [TCMDC-137412],67.97
19,N#Cc1ccc(C=Cc2nccc3c2[nH]c2ccccc23)cc1 [TCMDC-124483],-0.1389
20,CCCC1(NC[C@@H](O)[C@H](Cc2ccccc2)NC(=O)c2cc(NCC)cc(N3CCCCS3(=O)=O)c2)CC1 [TCMDC-135192],21.27
21,CC(=O)Nc1ccc(CN2CCN(C(c3ccc(F)cc3)c3ccc(F)cc3)CC2)cc1 [TCMDC-124045],16.43
22,COc1ccc2ccccc2c1CCCCN1CCN(CC(c2ccc(F)cc2)N2CCC(N3CCCC3)CC2)CC1 (stereo not drawn) [TCMDC-135866],9.799

row,SMILES,% Inhibition [%]
1,CCOc1ccc(-c2noc(-c3c[nH]c4ccccc4c3=O)n2)cc1 [TCMDC-125156],27.36
2,CC[C@H](NC(=O)c1c(CN2CCC(N3CCCCC3)CC2)c(-c2ccccc2)nc2c(Cl)c(O)ccc12)c1ccccc1 [TCMDC-140367],17.06
3,CCC[C@@H]([C@@H](CC1CCCCC1)C(=O)N[C@H](C(=O)Nc1nccs1)[C@H](C)O)N(O)C=O [TCMDC-138142],-26.13
4,CCOC(=O)CN1Cc2cc(NCc3ccc4ccc5nc(C)[nH]c(=O)c5c4c3)ccc2C1=O [TCMDC-137815],10.92
5,O=C(Nc1cccc(-c2nn3ccccc3c2-c2ccnc(Nc3ccc(Cc4ccncc4)cc3)n2)c1)c1c(F)cccc1F [TCMDC-135845],-48.11
6,COc1ccc2nccc(CCN3CC(O)C(CNCc4ccc5c(n4)NC(=O)CS5)C3)c2n1 (stereo not shown) [TCMDC-136132],27.64
7,CCCCCCCCOc1ccc(N2C(N)=NC(N)=NC2(C)C)cc1 [TCMDC-137707],-8.138
8,Cc1cnc(NCCc2ccc(F)cc2)nc1N[C@@H](CC(C)C)C(=O)Nc1ccccc1 [TCMDC-134851],-15.21
9,CN(c1cc(NC(=O)c2cccs2)ccn1)C1CCN(Cc2ccccc2)CC1 [TCMDC-135006],1.42
10,O=S(=O)(Nc1cccc(CCN2CCC(N3CCCCC3)CC2)c1)c1cccc2ccccc12 [TCMDC-134069],73
11,O=C(NCc1ccc(Cl)cc1)c1ccc(CN2CCCN(Cc3cccc(O)c3)CC2)cc1 [TCMDC-136442],2.881
12,CCc1cccc(OCCCON2C(N)=NC(N)=NC2(C)C)c1 [TCMDC-131306],2.586
13,Cl.OCCNc1nc(Nc2ccc(F)cc2)nc2ccccc12 [TCMDC-123640],-1.104
14,COc1cccc2cc(C(=O)N[C@@H](CC(C)C)C(=O)N[C@H](/C=N/NC(=O)c3ccccc3)Cc3cnc[nH]3)oc12 [TCMDC-135820],40.86
15,Cc1ccc(-c2nc3cc(NC(=O)c4ccc([N+](=O)[O-])o4)ccc3o2)cc1Cl [TCMDC-123657],94.01
16,Clc1ccccc1CNc1noc(-c2sccc2Br)n1 [TCMDC-134189],-9.305
17,c1ccc(CCNc2ccnc(Nc3ccc4n[nH]nc4c3)n2)cc1 [TCMDC-136881],0.773
18,COc1ccc(C(=O)NCc2ccc(N)nc2C)cc1Nc1ncc(-c2cccc(N(C)C)c2)cn1 [TCMDC-132420],-21.32
19,Fc1ccc(Nc2ccnc3cc(-c4cccc(CN5CCCCC5)c4)ccc23)c(Cl)c1 [TCMDC-138418],24.75
20,O=C(/C=C/c1ccc(Cl)c(Cl)c1)NCCCCCN1CCC(NC(=O)c2ccc(F)cc2F)CC1 [TCMDC-135842],-11.69
21,N#Cc1ccc(CN2CCC(Oc3ccc(NC(=O)c4ccco4)cc3Cl)CC2)cc1 [TCMDC-133957],8.133
